A short description of assay [1]: qHTS Assay for Lipid Storage Modulators (AID 1519; calls by dose curve; on activity change, negative = inhibition: on the % scale 0 is the no-effect control and ±100 the full control effect). Conditions: Drosophila S3 cells, BODIPY lipid droplet/cell ratio, laser cytometry, cells loaded with oleic acid. In short, it runs like this:
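Cells seeded at 5,000 per well were treated with compounds over a concentration series and loaded with oleic acid (400 uM, as added). Lipid droplet fluorescence (488 nm excitation, 500-530 nm channel) was read by laser-scanning cytometry and normalized to 20 uM Triacsin C.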
A general note: qHTS replaces the single test concentration by a dilution series.

Assay [2] deals with Alpha-galactosidase A (Homo sapiens) (UniProt P06280). Put plainly: Counterscreen for Glucocerebrosidase Inhibitors: qHTS Assay for Human alpha-Galactosidase at pH 4.5 (AID 992). Further: 0% is about no effect. The settings on record: purified enzyme, fluorogenic substrate; series mostly up to 76.9 µM. The procedure, abridged:
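Enzyme at 2 nM final was combined with compound (0.7 nM to 77 uM) and 80 uM 4-methylumbelliferyl alpha-D-galactopyranoside in 50 mM citric acid, 0.005% Tween-20, pH 4.5. After 20 min at room temperature, fluorescence was read (Ex 365/Em 440 nm); AC50 came from Hill fits.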

The target of assay [3] is alpha-glucosidase (Oryza sativa, rice) (UniProt Q653V4). Briefly: Counterscreen for Glucocerebrosidase Inhibitors: qHTS Assay for Rice alpha-Glucosidase at pH 5.0 (AID 997).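 Further: 0% = full activity with enzyme and -100% = basal without enzyme.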 The settings on record: rice alpha-glucosidase enzyme activity; series mostly up to 76.9 µM. The procedure, abridged: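 Rice alpha-glucosidase (4 nM final) with 400 uM 4-methylumbelliferyl-alpha-D-glucopyranoside in citrate buffer pH 5.0, 20 min at room temperature, stopped at pH 10; fluorescence 365/440 nm, compounds 0.7 nM–77 uM, AC50 from Hill fits.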
In general terms: A counterscreen serves to expose hits that act by an unwanted route or on another target.

The nature of assay [4]: Cell Viability - LYMP2-006 (AID 978). Further: on the % scale 0 is the no-effect control and ±100 the full control effect; nearly all actives have a fitted effect of over 60% in size. Conditions: LYMP2-006 lymphoblastoid cell viability, qHTS; series mostly up to 92.2 µM. The procedure, abridged: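 Human lymphoblastoid cells (LYMP2-006), 2500/well in complete medium, were treated with compound for 24 hr at 37 C. Cellular ATP was read by CellTiter-Glo luminescence after 30 min, and AC50 values came from Hill-equation fits of concentration-response data.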

The nature of assay [5]: Cell Viability - LYMP2-007 (AID 979).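 Further: cells exposed to compound for 24 h before reading; 0% = DMSO only and the negative end = 92 µM tetraoctylammonium bromide; nearly all actives have a fitted effect of over 60% in size.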 Conditions: LYMP2-007 lymphoblastoid cell viability; series mostly up to 92.2 µM. The procedure, abridged:
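Human lymphoblastoid LYMP2-007 cells (2500/well) preincubated 5 h at 37 C, then treated 24 h at 37 C in complete medium. Viability by CellTiter-Glo ATP luminescence after 30 min at room temperature; AC50 from Hill fits.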

Assay [6] can be described thus: Cell Viability - LYMP2-008 (AID 980). Further: on the % scale 0 is the no-effect control and ±100 the full control effect; nearly all actives have a fitted effect of over 60% in size. Conditions: LYMP2-008 lymphoblastoid cell viability, qHTS; series mostly up to 92.2 µM. The procedure, abridged: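 LYMP2-008 lymphoblastoid cells (2500/well) plated 5 h, then treated 24 h at 37 C in complete medium. Viability read as intracellular ATP by CellTiter-Glo luminescence after 30 min at room temperature; AC50 from Hill fits.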

A short description of assay [7]: Cell Viability - LYMP2-010 (AID 981). Further: on the % scale 0 is the no-effect control and ±100 the full control effect; nearly all actives have a fitted effect of over 55% in size. The settings on record: LYMP2-010 lymphoblastoid cell viability, qHTS; series mostly up to 92.2 µM. In short, it runs like this:
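Human lymphoblastoid LYMP2-010 cells (2500/well) treated 24 h at 37 C in complete medium; viability read as intracellular ATP by CellTiter-Glo luminescence. AC50 from Hill fits of concentration-response data; tetraoctylammonium bromide positive control.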

The nature of assay [8]: Cell Viability - LYMP2-012 (AID 982).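 Further: cellular ATP by luciferase luminescence where a drop means cytotoxicity; cells exposed to compound for one day before reading; 0% = DMSO only and full loss = 92 µM tetraoctylammonium bromide; nearly all actives have a fitted effect of over 55% in size.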 Conditions: LYMP2-012 lymphoblastoid cell viability qHTS; series mostly up to 92.2 µM.
A short description of assay [9]: Cell Viability - LYMP2-014 (AID 983).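 Further: plate controls were DMSO only for no effect and 92 µM tetraoctylammonium bromide for full effect; nearly all actives have a fitted effect of over 50% in size.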 Conditions: LYMP2-014 lymphoblastoid cells, viability qHTS; series mostly up to 92.2 µM. In short, it runs like this: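 LYMP2-014 human lymphoblastoid cells, 2500/well, treated 24 h at 37 C in complete medium; viability by CellTiter-Glo ATP luminescence after 30 min at room temperature. AC50 from Hill fits of qHTS concentration-response; tetraoctylammonium bromide positive control.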

Assay [10] is described as follows: Cell Viability - LYMP2-016 (AID 984). Further: on the % scale 0 is the no-effect control and ±100 the full control effect; nearly all actives have a fitted effect of over 55% in size. The settings on record: LYMP2-016 lymphoblastoid cell viability, qHTS; series mostly up to 92.2 µM. In short, it runs like this:
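Human lymphoblastoid LYMP2-016 cells, 2500 per well, treated with compounds for 24 h at 37 C. Viability read as intracellular ATP by CellTiter-Glo luminescence after 30 min at room temperature; AC50 from Hill fits of concentration-response.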

Assay [11] is described as follows: Cell Viability - LYMP2-018 (AID 985).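 Further: compound exposure lasted 24 hr at 37 °C; nearly all actives have a fitted effect of over 50% in size.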 Further: potency means the concentration at half of the fitted maximal effect. Conditions: LYMP2-018 lymphoblastoid cells, viability (qHTS); series mostly up to 92.2 µM. The procedure, abridged:
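Human lymphoblastoid LYMP2-018 cells, 2500/well, settled 5 hr at 37 C then exposed to compound 24 hr at 37 C; intracellular ATP measured by CellTiter-Glo luminescence. AC50 from Hill-equation concentration-response fits.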

The nature of assay [12]: Cell Viability - LYMP2-020 (AID 986). Further: nearly all actives have a fitted effect of over 55% in size. Further: potency means the concentration at half of the fitted maximal effect. The settings on record: series mostly up to 92.2 µM. The procedure, abridged:
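Human lymphoblastoid LYMP2-020 cells (2500/well) preincubated 5 h at 37 C, then treated 24 h at 37 C. Viability measured as intracellular ATP by CellTiter-Glo luminescence after 30 min at room temperature; AC50 from Hill fits.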

Assay [13] is described as follows: Cell Viability - LYMP2-022 (AID 987). The settings on record: LYMP2-022 lymphoblastoid cell viability; series mostly up to 92.2 µM. The procedure, abridged: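 LYMP2-022 lymphoblastoid cells (2500/well, complete medium) were treated with compounds for 24 hours at 37 C; intracellular ATP was then read by CellTiter-Glo luminescence after 30 min at room temperature. AC50 values were derived from Hill-equation fits.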

The nature of assay [14]: Cell Viability - LYMP2-024 (AID 988). Further: nearly all actives have a fitted effect of over 60% in size. Further: potency means the concentration at half of the fitted maximal effect. The settings on record: LYMP2-024 lymphoblastoid cell viability; series mostly up to 92.2 µM. In short, it runs like this:
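Human lymphoblastoid LYMP2-024 cells (2500/well) rested 5 hr, then treated with compound for 24 hr at 37 C in complete medium. Viability was measured as intracellular ATP by CellTiter-Glo luminescence. AC50 values came from Hill-equation fits.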

Assay [15] is described as follows: Cell Viability - LYMP1-002 - Assay at 24 hr (AID 993). Further: on the % scale 0 is the no-effect control and ±100 the full control effect. The settings on record: LYMP1-002 lymphoblastoid cells viability; series mostly up to 92.2 µM. The procedure, abridged: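 Human lymphoblastoid LYMP1-002 cells (2500/well) treated 24 h at 37 °C; viability as intracellular ATP by CellTiter-Glo luminescence. Tetraoctylammonium bromide as positive control; AC50 from Hill-equation fits of qHTS concentration-response.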

Assay [16] in a line: Cell Viability - LYMP1-002 - Assay at 40 hr (AID 994). Further: nearly all actives have a fitted effect of over 60% in size. Further: potency means the concentration at half of the fitted maximal effect. Conditions: LYMP1-002 lymphoblastoid cell viability; series mostly up to 92.2 µM. In short, it runs like this: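 LYMP1-002 human lymphoblastoid cells (2500/well, complete medium) were treated with compounds for 40 hr at 37 C. Intracellular ATP was measured by CellTiter-Glo luminescence, and AC50 values came from Hill-equation fits of concentration-response data; tetraoctylammonium bromide was the positive control.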

Assay [17] is described as follows: Cell Viability - LYMP2-026 (AID 989). Further: on the % scale 0 is the no-effect control and ±100 the full control effect; nearly all actives have a fitted effect of over 50% in size. Conditions: LYMP2-026 lymphoblastoid cell viability, qHTS; series mostly up to 92.2 µM. The procedure, abridged:
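Human lymphoblastoid LYMP2-026 cells, 2500/well, exposed to compound 24 h at 37 C in complete medium. Viability as intracellular ATP by CellTiter-Glo luminescence; AC50 from Hill fits of qHTS concentration-response.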

Setting [18] is: measured here: cell count channel max response.
Where [19] appears, read: measured here: lipid channel max response.

“And” between values parts separate entries of the source, which are not always exact repeats. Equal entries are not always repeated. Results filed as inconclusive are left out. The source made the active and inactive calls. Unless noted, the call rests on the fitted dose curve; in most records, active means well fitted curve in the direction sought with a large enough effect; inconclusive means small, poorly fitted or top-dose-only effect, or another doubt; inactive means no such curve, though single readings can be large; an effect the other way counts as inactive or inconclusive.

Chain of Alpha-galactosidase A (Homo sapiens) (P06280 whole entry, looked up): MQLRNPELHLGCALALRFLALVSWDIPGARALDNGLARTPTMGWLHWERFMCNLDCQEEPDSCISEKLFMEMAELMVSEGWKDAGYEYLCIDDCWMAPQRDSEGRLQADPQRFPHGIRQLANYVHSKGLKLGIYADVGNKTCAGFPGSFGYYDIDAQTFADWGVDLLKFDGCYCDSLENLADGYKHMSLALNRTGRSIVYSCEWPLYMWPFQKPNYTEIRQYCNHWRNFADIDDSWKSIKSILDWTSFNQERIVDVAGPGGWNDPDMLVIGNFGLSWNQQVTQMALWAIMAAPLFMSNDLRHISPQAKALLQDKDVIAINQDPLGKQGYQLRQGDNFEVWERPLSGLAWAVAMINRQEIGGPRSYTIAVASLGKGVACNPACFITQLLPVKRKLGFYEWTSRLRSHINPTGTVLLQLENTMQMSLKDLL

As to `O=C1C(O)=C(O)C(=O)C(O)=C1O`, the activity change, negative = inhibition was -0.531% (inactive) in [1] (at 25.7 µM (top of the series)) and 9.14% (inactive) in assay [1] (at 57.5 µM (top of the series)). Besides, the max response in assay [1] (setting [18]) was -3.62% and 13.5%; in [1] (setting [19]) it was -3.42% and 27.1%.
Regarding `NS(=O)(=O)Cc1noc2ccccc12`, the result in [2] and in assay [3] was inactive.
Take `CCN(CC)CCNc1ccc(CO)c2sc3ccccc3c(=O)c12`: the activity change, negative = inhibition in [1] (at 25.7 µM (top of the series)) is -5.73% (inactive); in [1] (at 57.5 µM (top of the series)), -11.5% (inactive). The max response is -10.2% and 2.62% in assay [1] (setting [18]); -16.8% and -5.8% in assay [1] (setting [19]).
Consider `COc1ccc(C(Cl)=C(c2ccc(OC)cc2)c2ccc(OC)cc2)cc1`, for which the call in assay [4], in assay [5], in assay [6], in assay [7], in assay [8] and in [9] was inactive. For the same compound, the call in assay [10], in [13] and in assay [15] was inactive. Also, the Potency entry in assay [11], in assay [12], in assay [14] and in [16] was “inactive” throughout. Besides, the activity change, negative = inhibition in assay [1] (at 25.7 µM (top of the series)) was 1.46% (inactive). Moreover, the max response was -13.4% in assay [1] (setting [18]) and -12.3% in assay [1] (setting [19]).
For `CN=C(N)NCCC[C@H](N)C(=O)O`, the result in assay [2] and in assay [3] was inactive. Further, in assay [1] (at 57.5 µM (top of the series)), the activity change, negative = inhibition is 0.0216% (inactive). Moreover, the max response in assay [1] (setting [18]) is -14.9%; in [1] (setting [19]) it was -15.5%.
Take `Oc1c(Cl)cc(Cl)c(Cl)c1Cc1c(O)c(Cl)cc(Cl)c1Cl`: the Potency is 25.1 µM (active) in assay [11], 15.8 µM (active) in assay [12], 39.8 µM (active) in assay [14] and 31.6 µM (active) in assay [16]. The activity change, negative = inhibition in assay [1] (at 57.5 µM (top of the series)) was 7.05% (inactive). Besides, the max response in [1] (setting [18]) was found to be 18%; in assay [1] (setting [19]), 27%.
With `CCN(CC)CCOC(=O)C(Cc1cccc2ccccc12)CC1CCCO1` (centres undefined), in [1] (at 57.5 µM (top of the series)), the activity change, negative = inhibition was 2.17% (inactive). The max response is 20.1% in assay [1] (setting [18]) and 24.7% in [1] (setting [19]).
With `COc1ccc(C(=O)c2ccccc2)c(O)c1`, the call in [4], in assay [5], in assay [6], in [7], in assay [8] and in assay [9] was inactive. For the same compound, the compound was classed as inactive in assay [10], in assay [13], in [17] and in assay [15]. For the same compound, the Potency entry in assay [11], in [12], in assay [14] and in assay [16] was “inactive” throughout. The activity change, negative = inhibition is -0.0822% (inactive) in [1] (at 25.7 µM (top of the series)) and 9.05% (inactive) in assay [1] (at 57.5 µM (top of the series)). The max response in assay [1] (setting [18]) was -14% and -2.88%; in [1] (setting [19]), -14.1% and 8.45%.
Consider `COc1ccc(C(=O)c2ccccc2O)c(O)c1`, for which the activity change, negative = inhibition in assay [1] (at 25.7 µM (top of the series)) is -7.39% (inactive); in [1] (at 57.5 µM (top of the series)), 4.5% (inactive). The max response in [1] (setting [18]) is -10.6% and 8.18%; in assay [1] (setting [19]), -18.3% and 15.8%.
As for `CC(C)(C)NC[C@H](O)COc1nsnc1N1CCOCC1`, the compound was classed as inactive in [2] and in assay [3]. Also, the activity change, negative = inhibition in [1] (at 25.7 µM (top of the series)) was -2.08% (inactive); in assay [1] (at 57.5 µM (top of the series)), 1.69% (inactive). The max response in assay [1] (setting [18]) is 10% and 1.77%; in assay [1] (setting [19]) it was 6.06% and 5.65%.
Take `CN1CCC[C@@H]1CCO[C@](C)(c1ccccc1)c1ccc(Cl)cc1`: the compound was called inactive in assay [2] and in assay [3]. The activity change, negative = inhibition in assay [1] (at 25.7 µM (top of the series)) is -6.95% (inactive). Further, the max response in assay [1] (setting [18]) is -6.75%; in assay [1] (setting [19]), -13.1%.

The record behind these values is PubChem BioAssay (NCATS).
